Test results published in PubChem BioAssay (NCI).
The panel holds about 79,000 compounds, 15% with a hit somewhere; the sample as a whole holds those more often. Values without a mark were called inactive. Activity calls are given as the source filed them. Rule as the data show it: active = growth inhibition above about 70%; inactive = the rest.

Experiments:
[1] = NCI Yeast Anticancer Drug Screen. Data for the rad52 strain (AID 147);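 also: 0% = growth of vehicle-treated control cultures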; settings: S. cerevisiae rad52 mutant growth inhibition, stronger effect = higher value
Summary of the method: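 Vehicle-treated cultures served as the reference for growth inhibition of compound-exposed yeast bearing a DNA repair mutation.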

[2] = NCI Yeast Anticancer Drug Screen. Data for the wt1 strain (AID 149);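 also: 0% = growth of vehicle-treated wt1 cultures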; settings: S. cerevisiae wt1 strain (SPY 50644) growth inhibition, stronger effect = higher value
Summary of the method: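 wt1 strain grown with compound or vehicle; inhibition taken from the growth difference.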

[3] = NCI Yeast Anticancer Drug Screen. Data for the rad50EPP+ strain (AID 151);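 also: 0% = growth of vehicle-treated control cultures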; settings: S. cerevisiae rad50 mutant strain, stronger effect = higher value
Summary of the method: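 In this screen, rad50EPP+ yeast were exposed to compounds. Growth inhibition was scored against vehicle-treated controls.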

[4] = NCI Yeast Anticancer Drug Screen. Data for the rad50 strain (AID 155);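 also: 0% = growth of vehicle-only cultures of the same strain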; settings: S. cerevisiae rad50 strain growth inhibition, stronger effect = higher value
Summary of the method: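 DNA repair mutant yeast, compound exposure, growth read-out; inhibition is taken relative to vehicle.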

[5] = NCI Yeast Anticancer Drug Screen. Data for the rad14 strain (AID 159);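 also: 0% = growth of vehicle-treated control cultures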; settings: S. cerevisiae rad14 strain growth inhibition, stronger effect = higher value
Summary of the method: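 DNA repair-defective yeast, compound-exposed; % growth inhibition derived by comparison with vehicle-treated controls.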

[6] = NCI Yeast Anticancer Drug Screen. Data for the sgs1 mgt1 strain (AID 161);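 also: 0% = growth of cultures given vehicle only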; settings: S. cerevisiae sgs1 mgt1 strain, stronger effect = higher value
Summary of the method: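 Test agents were incubated with a DNA-repair-mutant yeast strain. Growth was then read and compared against vehicle-treated controls.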

[7] = NCI Yeast Anticancer Drug Screen. Data for the CLN2oe strain (AID 163);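 also: 0% = growth of vehicle-only control cultures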; settings: S. cerevisiae CLN2oe strain, stronger effect = higher value
Summary of the method: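 Inhibition relative to vehicle-treated yeast is reported. Cells: strain with genetic alteration in cell-cycle control, grown with compound.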

[8] = NCI Yeast Anticancer Drug Screen. Data for the cln2 rad14 strain (AID 165);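 also: 0% = growth equal to vehicle treated cultures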; settings: S. cerevisiae cln2 rad14 strain, stronger effect = higher value
Summary of the method: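 Each compound was tested on cln2 rad14 yeast. Inhibition of growth was calculated against vehicle-exposed controls.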

[9] = NCI Yeast Anticancer Drug Screen. Data for the bub3 strain (AID 167); settings: S. cerevisiae bub3 mutant strain, stronger effect = higher value
Summary of the method: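 In this screen, a yeast mutant lacking normal mitotic checkpoint function is challenged with compound. Relative growth versus vehicle gives the inhibition value.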

[10] = NCI Yeast Anticancer Drug Screen. Data for the wt2 strain (AID 169);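 also: 0% = growth of vehicle-treated yeast cultures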; settings: S. cerevisiae wt2 strain growth inhibition, stronger effect = higher value
Summary of the method: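 Inhibition of yeast growth was determined after compound treatment, normalised to controls receiving only vehicle.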

[11] = NCI Yeast Anticancer Drug Screen. Data for the sgs1 strain (AID 173);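 also: 0% = growth of vehicle-only control cultures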; settings: S. cerevisiae sgs1 mutant, stronger effect = higher value
Summary of the method: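 Screen format: yeast with repair or checkpoint alterations, compound exposure, growth read relative to vehicle.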

[12] = NCI Yeast Anticancer Drug Screen. Data for the mlh1 rad18 strain (AID 175); settings: S. cerevisiae mlh1 rad18 strain growth inhibition, stronger effect = higher value
Summary of the method: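 Vehicle-treated cultures served as the reference for growth inhibition in a yeast strain carrying DNA damage repair alterations exposed to each compound.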

[13] = NCI Yeast Anticancer Drug Screen. Data for the rad18 strain (AID 177); settings: S. cerevisiae rad18 mutant growth inhibition, stronger effect = higher value
Summary of the method: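 Test articles were incubated with altered yeast defective in DNA damage repair. Results are given as inhibition of growth versus vehicle.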

[14] = NCI Yeast Anticancer Drug Screen. Data for the mec2-1 strain (AID 157); settings: S. cerevisiae mec2-1 strain, stronger effect = higher value
Summary of the method: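 Vehicle-treated cultures served as reference for growth inhibition of compound-exposed mec2-1 yeast.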

[15] = NCI Yeast Anticancer Drug Screen. Data for the mlh1 strain (AID 171);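 also: 0% = growth of vehicle-treated control cultures of the same strain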; settings: S. cerevisiae mlh1 strain growth inhibition, stronger effect = higher value
Summary of the method: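 Vehicle-normalised growth inhibition of a repair- or checkpoint-altered yeast strain following compound treatment.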

[16] = at 5.0 µM (retest, dose inferred, filed as 0.5)
[17] = at 50.0 µM (retest, dose inferred, filed as 5.0)

For `Clc1cc(Cc2ccc(N=C/C=C/c3ccccc3)c(Cl)c2)ccc1N=C/C=C\c1ccccc1`, the growth inhibition ([1]; at 1.2 µM) was 11%, the growth inhibition ([1]; at 3.7 µM) was -1% and the growth inhibition ([1]; at 11.0 µM) was 4%. For the same compound, the growth inhibition ([1]; at 33.0 µM) was 9%, the growth inhibition ([1]; at 100.0 µM) was 30% and the growth inhibition ([2]; at 1.2 µM) was -5%. It also gave a growth inhibition ([2]; at 3.7 µM) of -4%, a growth inhibition ([2]; at 11.0 µM) of -5% and a growth inhibition ([2]; at 33.0 µM) of 1%. It also gave a growth inhibition ([2]; at 100.0 µM) of 14%, a growth inhibition ([3]; at 1.2 µM) of 18% and a growth inhibition ([3]; at 3.7 µM) of -4%. For the same compound, the growth inhibition ([3]; at 11.0 µM) was 15%, the growth inhibition ([3]; at 33.0 µM) was 15% and the growth inhibition ([3]; at 100.0 µM) was 21%. The growth inhibition ([4]; at 1.2 µM) was 13%, the growth inhibition ([4]; at 3.7 µM) was 3% and the growth inhibition [4, 16] was 100% (active). For the same compound, the growth inhibition ([4]; at 11.0 µM) was 8%, the growth inhibition ([4]; at 33.0 µM) was 5% and the growth inhibition [4, 17] was 100% (active). For the same compound, the growth inhibition ([4]; at 50.0 µM) was 71.3% (active), the growth inhibition ([4]; at 100.0 µM) was 32% and the growth inhibition ([5]; at 1.2 µM) was -8%. It also gave a growth inhibition ([5]; at 3.7 µM) of -20%, a growth inhibition ([5]; at 11.0 µM) of -14% and a growth inhibition ([5]; at 33.0 µM) of -19%. The growth inhibition ([5]; at 100.0 µM) was 19%, the growth inhibition [6, 16] was -23% and the growth inhibition [6, 17] was 88% (active). For the same compound, the growth inhibition ([6]; at 50.0 µM) was 62.7%, the growth inhibition ([7]; at 1.2 µM) was -3% and the growth inhibition ([7]; at 3.7 µM) was -18%. It also gave a growth inhibition ([7]; at 11.0 µM) of -20%, a growth inhibition ([7]; at 33.0 µM) of -31% and a growth inhibition ([7]; at 100.0 µM) of 3%. The growth inhibition [8, 16] was 14%, the growth inhibition [8, 17] was 74% (active) and the growth inhibition ([8]; at 50.0 µM) was 58.8%. The growth inhibition ([9]; at 1.2 µM) was -12%, the growth inhibition ([9]; at 3.7 µM) was 1% and the growth inhibition [9, 16] was 30%. The growth inhibition ([9]; at 11.0 µM) was -9%, the growth inhibition ([9]; at 33.0 µM) was -9% and the growth inhibition [9, 17] was 86% (active). It also gave a growth inhibition ([9]; at 50.0 µM) of 54.1%, a growth inhibition ([9]; at 100.0 µM) of -7% and a growth inhibition ([10]; at 1.2 µM) of -11%. The growth inhibition ([10]; at 3.7 µM) was -17%, the growth inhibition ([10]; at 11.0 µM) was -8% and the growth inhibition ([10]; at 33.0 µM) was 4%. For the same compound, the growth inhibition ([10]; at 100.0 µM) was 26%, the growth inhibition ([11]; at 1.2 µM) was 12% and the growth inhibition ([11]; at 3.7 µM) was 7%. It also gave a growth inhibition ([11]; at 11.0 µM) of 8%, a growth inhibition ([11]; at 33.0 µM) of 8% and a growth inhibition ([11]; at 100.0 µM) of 41%. The growth inhibition [12, 16] was 100% (active), the growth inhibition [12, 17] was 100% (active) and the growth inhibition ([12]; at 50.0 µM) was 64.7%. The growth inhibition ([13]; at 1.2 µM) was 1%, the growth inhibition ([13]; at 3.7 µM) was -11% and the growth inhibition ([13]; at 11.0 µM) was -20%. For the same compound, the growth inhibition ([13]; at 33.0 µM) was -25% and the growth inhibition ([13]; at 100.0 µM) was 24%.

`O=C(N/N=C\c1c(Cl)cccc1Cl)N/N=C/c1c(Cl)cccc1Cl` showed a growth inhibition ([1]; at 1.2 µM) of 14%, a growth inhibition ([1]; at 3.7 µM) of 14% and a growth inhibition ([1]; at 11.0 µM) of 23%. For the same compound, the growth inhibition ([1]; at 33.0 µM) was 22%, the growth inhibition ([1]; at 100.0 µM) was 25% and the growth inhibition ([2]; at 1.2 µM) was -2%. For the same compound, the growth inhibition ([2]; at 3.7 µM) was 8%, the growth inhibition ([2]; at 11.0 µM) was 4% and the growth inhibition ([2]; at 33.0 µM) was 17%. The growth inhibition ([2]; at 100.0 µM) was 29%, the growth inhibition ([3]; at 1.2 µM) was 7% and the growth inhibition ([3]; at 3.7 µM) was 19%. For the same compound, the growth inhibition ([3]; at 11.0 µM) was 10%, the growth inhibition ([3]; at 33.0 µM) was 2% and the growth inhibition ([3]; at 100.0 µM) was 5%. It also gave a growth inhibition ([4]; at 1.2 µM) of 14%, a growth inhibition ([4]; at 3.7 µM) of 12% and a growth inhibition [4, 16] of 30%. For the same compound, the growth inhibition ([4]; at 11.0 µM) was 21%, the growth inhibition ([4]; at 33.0 µM) was 14% and the growth inhibition [4, 17] was 97% (active). The growth inhibition ([4]; at 50.0 µM) was -7.7%, the growth inhibition ([4]; at 100.0 µM) was 5% and the growth inhibition ([14]; at 1.2 µM) was 21%. For the same compound, the growth inhibition ([14]; at 3.7 µM) was 25%, the growth inhibition [14, 16] was 35% and the growth inhibition ([14]; at 11.0 µM) was 12%. The growth inhibition ([14]; at 33.0 µM) was 0%, the growth inhibition [14, 17] was 98% (active) and the growth inhibition ([14]; at 50.0 µM) was -13.8%. The growth inhibition ([14]; at 100.0 µM) was 3%, the growth inhibition ([5]; at 1.2 µM) was -4% and the growth inhibition ([5]; at 3.7 µM) was -21%. The growth inhibition ([5]; at 11.0 µM) was 8%, the growth inhibition ([5]; at 33.0 µM) was -7% and the growth inhibition ([5]; at 100.0 µM) was -12%. The growth inhibition [6, 16] was -13%, the growth inhibition [6, 17] was 29% and the growth inhibition ([6]; at 50.0 µM) was 9.15%. It also gave a growth inhibition ([9]; at 1.2 µM) of 6%, a growth inhibition ([9]; at 3.7 µM) of 11% and a growth inhibition [9, 16] of 36%. It also gave a growth inhibition ([9]; at 11.0 µM) of -3%, a growth inhibition ([9]; at 33.0 µM) of 0% and a growth inhibition [9, 17] of 58%. The growth inhibition ([9]; at 50.0 µM) was 12.2%, the growth inhibition ([9]; at 100.0 µM) was 1% and the growth inhibition ([10]; at 1.2 µM) was 11%. For the same compound, the growth inhibition ([10]; at 3.7 µM) was 7%, the growth inhibition ([10]; at 11.0 µM) was 7% and the growth inhibition ([10]; at 33.0 µM) was -3%. For the same compound, the growth inhibition ([10]; at 100.0 µM) was 17%, the growth inhibition ([15]; at 1.2 µM) was -13% and the growth inhibition ([15]; at 3.7 µM) was -7%. The growth inhibition ([15]; at 11.0 µM) was -3%, the growth inhibition ([15]; at 33.0 µM) was -9% and the growth inhibition ([15]; at 100.0 µM) was -8%. For the same compound, the growth inhibition ([11]; at 1.2 µM) was 8%, the growth inhibition ([11]; at 3.7 µM) was 1% and the growth inhibition ([11]; at 11.0 µM) was 19%.
